Source: publication PMC5540273 (PLoS ONE, 2017)

Assays:
Conditions in all cases: concentration: 1 μM, replicates: in singlicate; n = 1
PHKG1 = system: PHKG1
PHKG2 = system: PHKG2
PIK3C2B = system: PIK3C2B
PIK3C2G = system: PIK3C2G
PIK3CA = system: PIK3CA
PIK3CB = system: PIK3CB
PIK3CD = system: PIK3CD
PIK3CG = system: PIK3CG
PIK4CB = system: T1, PIK4CB
T1 construct: gene PI4KB

PIKFYVE = system: PIKFYVE
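Further: KINOMEscan kinase panel screen.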

COc1ccc(CNC(=O)NC2CCN(c3ccnc(Nc4cc(OC)c(OC)c(OC)c4)n3)C2)cc1 (stereo not drawn) [GSK1379748]
%Inh (PHKG1): 0% | %Inh (PHKG2): 31% | %Inh (PIK3C2B): 0% | %Inh (PIK3C2G): 0% | %Inh (PIK3CA): 0% | %Inh (PIK3CB): 0% | %Inh (PIK3CD): 3% | %Inh (PIK3CG): 0% | %Inh (PIK4CB): 46% | %Inh (PIKFYVE): 6%

Cc1cc(-c2ccc3c(c2)CC[C@@H](N[C@@H](C)c2ccccc2)C3)cnc1N.Cl [GW412617]
%Inh (PHKG1): 21% | %Inh (PHKG2): 3% | %Inh (PIK3C2B): 0% | %Inh (PIK3C2G): 0% | %Inh (PIK3CA): 1% | %Inh (PIK3CB): 0% | %Inh (PIK3CD): 0% | %Inh (PIK3CG): 0% | %Inh (PIK4CB): 1% | %Inh (PIKFYVE): 0%

Cc1ccc(NC(=O)Nc2cc(C(C)(C)C)nn2-c2ccccc2)cc1 [GSK1014915]
%Inh (PHKG1): 4% | %Inh (PHKG2): 0% | %Inh (PIK3C2B): 0% | %Inh (PIK3C2G): 0% | %Inh (PIK3CA): 0% | %Inh (PIK3CB): 0% | %Inh (PIK3CD): 0% | %Inh (PIK3CG): 0% | %Inh (PIK4CB): 4% | %Inh (PIKFYVE): 0%

Cc1c(Cn2ccn3c(=O)cc(N4CCOCC4)nc23)cccc1C(F)(F)F [GSK2289044]
%Inh (PHKG1): 0% | %Inh (PHKG2): 10% | %Inh (PIK3C2B): 20% | %Inh (PIK3C2G): 6% | %Inh (PIK3CA): 21% | %Inh (PIK3CB): 100% | %Inh (PIK3CD): 92% | %Inh (PIK3CG): 29% | %Inh (PIK4CB): 0% | %Inh (PIKFYVE): 0%

Fc1cc(Cl)ccc1Nc1ccnc2cc(-c3ccc(CN4CCCCC4)o3)ccc12 [GW560116]
%Inh (PHKG1): 0% | %Inh (PHKG2): 0% | %Inh (PIK3C2B): 0% | %Inh (PIK3C2G): 0% | %Inh (PIK3CA): 0% | %Inh (PIK3CB): 0% | %Inh (PIK3CD): 0% | %Inh (PIK3CG): 0% | %Inh (PIK4CB): 0% | %Inh (PIKFYVE): 0%

Cl.Oc1ccc(-c2nc(-c3ccccc3)[nH]c2-c2ccncc2)cc1 [SB-428218]
%Inh (PHKG1): 49% | %Inh (PHKG2): 0% | %Inh (PIK3C2B): 0% | %Inh (PIK3C2G): 0% | %Inh (PIK3CA): 0% | %Inh (PIK3CB): 0% | %Inh (PIK3CD): 0% | %Inh (PIK3CG): 0% | %Inh (PIK4CB): 0% | %Inh (PIKFYVE): 46%

Clc1cc(Cl)cc(Nc2ccnc(Nc3cc(Cl)cc(Cl)c3)n2)c1 [GSK175726]
%Inh (PHKG1): 0% | %Inh (PHKG2): 0% | %Inh (PIK3C2B): 6% | %Inh (PIK3C2G): 0% | %Inh (PIK3CA): 5% | %Inh (PIK3CB): 40% | %Inh (PIK3CD): 38% | %Inh (PIK3CG): 3% | %Inh (PIK4CB): 0% | %Inh (PIKFYVE): 1%

O=C(Nc1n[nH]c2nc(-c3nccs3)c(Br)cc12)C1CC1 [SB-742251]
%Inh (PHKG1): 0% | %Inh (PHKG2): 0% | %Inh (PIK3C2B): 0% | %Inh (PIK3C2G): 0% | %Inh (PIK3CA): 0% | %Inh (PIK3CB): 0% | %Inh (PIK3CD): 0% | %Inh (PIK3CG): 0% | %Inh (PIK4CB): 0% | %Inh (PIKFYVE): 14%

COc1cccc(NC(=O)NC2CCN(c3ccnc(Nc4ccc(F)cc4)n3)C2)c1 (stereo not drawn) [GSK1379721]
%Inh (PHKG1): 0% | %Inh (PHKG2): 0% | %Inh (PIK3C2B): 11% | %Inh (PIK3C2G): 0% | %Inh (PIK3CA): 3% | %Inh (PIK3CB): 0% | %Inh (PIK3CD): 0% | %Inh (PIK3CG): 13% | %Inh (PIK4CB): 0% | %Inh (PIKFYVE): 31%

Cn1ccc2ncnc(Oc3ccc(Nc4nc5ccccc5[nH]4)cc3)c21
%Inh (PHKG1): 0% | %Inh (PHKG2): 25% | %Inh (PIK3C2B): 0% | %Inh (PIK3C2G): 0% | %Inh (PIK3CA): 0% | %Inh (PIK3CB): 0% | %Inh (PIK3CD): 0% | %Inh (PIK3CG): 0% | %Inh (PIK4CB): 0% | %Inh (PIKFYVE): 0%

Cn1ccc2ncnc(Oc3cccc(C(=O)Nc4ccccc4)c3)c21
%Inh (PHKG1): 0% | %Inh (PHKG2): 0% | %Inh (PIK3C2B): 0% | %Inh (PIK3C2G): 0% | %Inh (PIK3CA): 0% | %Inh (PIK3CB): 15% | %Inh (PIK3CD): 27% | %Inh (PIK3CG): 0% | %Inh (PIK4CB): 2% | %Inh (PIKFYVE): 10%

COc1cccc(-c2cc(-c3c[nH]nc3-c3ccccn3)ccn2)c1 [GW680338]
%Inh (PHKG1): 2% | %Inh (PHKG2): 10% | %Inh (PIK3C2B): 7% | %Inh (PIK3C2G): 11% | %Inh (PIK3CA): 4% | %Inh (PIK3CB): 3% | %Inh (PIK3CD): 0% | %Inh (PIK3CG): 9% | %Inh (PIK4CB): 0% | %Inh (PIKFYVE): 0%

O=C(Nc1ccc2c(c1)OCO2)NC1CCN(c2ccnc(Nc3ccc(F)cc3)n2)C1 (stereo not drawn) [GSK1379724]
%Inh (PHKG1): 0% | %Inh (PHKG2): 0% | %Inh (PIK3C2B): 0% | %Inh (PIK3C2G): 0% | %Inh (PIK3CA): 0% | %Inh (PIK3CB): 0% | %Inh (PIK3CD): 10% | %Inh (PIK3CG): 0% | %Inh (PIK4CB): 39% | %Inh (PIKFYVE): 0%

Cc1cccc(-c2nc(C)cc(Nc3ccncc3)n2)n1 [GSK257997]
%Inh (PHKG1): 0% | %Inh (PHKG2): 7% | %Inh (PIK3C2B): 0% | %Inh (PIK3C2G): 0% | %Inh (PIK3CA): 3% | %Inh (PIK3CB): 0% | %Inh (PIK3CD): 0% | %Inh (PIK3CG): 5% | %Inh (PIK4CB): 0% | %Inh (PIKFYVE): 27%

O=C1NC(=O)C(N2CCc3ccccc32)=C1c1ccccc1Cl [SB-373598]
%Inh (PHKG1): 0% | %Inh (PHKG2): 23% | %Inh (PIK3C2B): 1% | %Inh (PIK3C2G): 0% | %Inh (PIK3CA): 0% | %Inh (PIK3CB): 0% | %Inh (PIK3CD): 10% | %Inh (PIK3CG): 12% | %Inh (PIK4CB): 0% | %Inh (PIKFYVE): 0%

CC(C)(C)c1ccc(C(=O)Nc2cn3cc(Cl)ccc3n2)cc1
%Inh (PHKG1): 0% | %Inh (PHKG2): 0% | %Inh (PIK3C2B): 0% | %Inh (PIK3C2G): 0% | %Inh (PIK3CA): 0% | %Inh (PIK3CB): 0% | %Inh (PIK3CD): 0% | %Inh (PIK3CG): 0% | %Inh (PIK4CB): 0% | %Inh (PIKFYVE): 4%

Cc1cccc(-c2nc(Nc3ccc4[nH]ncc4c3)c3ccccc3n2)n1 [GW857175]
%Inh (PHKG1): 0% | %Inh (PHKG2): 16% | %Inh (PIK3C2B): 8% | %Inh (PIK3C2G): 43% | %Inh (PIK3CA): 0% | %Inh (PIK3CB): 7% | %Inh (PIK3CD): 18% | %Inh (PIK3CG): 0% | %Inh (PIK4CB): 23% | %Inh (PIKFYVE): 85%

CN(C)CCN(C)C(=O)c1cc(-c2ccncc2)c(-c2ccc(Cl)c(O)c2)o1.Cl.Cl [SB-710397]
%Inh (PHKG1): 0% | %Inh (PHKG2): 0% | %Inh (PIK3C2B): 0% | %Inh (PIK3C2G): 0% | %Inh (PIK3CA): 0% | %Inh (PIK3CB): 18% | %Inh (PIK3CD): 40% | %Inh (PIK3CG): 0% | %Inh (PIK4CB): 7% | %Inh (PIKFYVE): 47%
